Assay outcomes: PubChem BioAssay, several laboratories
Fh CTSL1 inh: cathepsin L1 inhibition, PFM18AAP counter-screen; inhibition, % at 5.96 µM; 300,000 tested, 0.49% active; recombinant F. hepatica cathepsin L1, Z-Leu-Arg-MCA fluorescence;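 active = inhibition above the mean of all tested compounds plus 3 SD, set per screening campaign, cut at about 17% in these data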
Calb FLC: affects C. albicans growth with fluconazole; C. albicans CaCi-2 (fluconazole-resistant clinical isolate) + fluconazole, Alamar Blue growth, 48 h; growth inhibition, % (test concentration not listed); 300,000 tested, 0.57% active; AID 1979;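 active = growth inhibition above about 58% in most replicates, limit read from the data, passing the limit was not always enough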;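 also: all wells also contain fluconazole at 8 µg/ml as a sub-toxic cotreatment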
PfM18AAP inh: blocks P. falciparum M18 aspartyl aminopeptidase | recombinant PfM18AAP, H-Glu-NHMec fluorogenic cleavage | inhibition, % at 7.35 µM | 290,000 tested, 1.2% active | AID 1822;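 active = inhibition above the campaign mean inhibition over all tested compounds plus 3 SD, cut at about 28% in these data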
Rin1 Abl inh: blocks binding of human Rin1 to Abl; 360,000 tested, 0.4% active; P00519+Q13671; inhibition, % at 7.35 µM; TR-FRET Rin1/Abl binding, biochemical; in the data active = inhibition above about 5%, passing the limit was not always enough
Hits are given with their value. An excerpt weighted towards active compounds, which were near 2.1% of everything screened.

`CC(C)(C)C(=O)Nc1ccc(F)cc1[N+](=O)[O-]` gave Fh CTSL1 inh inactive, Calb FLC inactive, PfM18AAP inh inactive and Rin1 Abl inh inactive.
`CC1(C)OC(=O)C(=CNC(Cc2c[nH]c3ccccc23)C(=O)O)C(=O)O1` (centres undefined) gave Fh CTSL1 inh inactive, Calb FLC inactive, PfM18AAP inh inactive and Rin1 Abl inh inactive.
For CC(=O)c1ccccc1NC(=O)CN1C(=O)CS/C1=C\c1nc(-c2ccc(C)cc2)cs1 the results were Fh CTSL1 inh 18, Calb FLC inactive, PfM18AAP inh inactive and Rin1 Abl inh inactive.
Screening Cc1ccsc1C(=O)OCC(=O)Nc1sccc1C(N)=O returned Fh CTSL1 inh inactive, Calb FLC 96, PfM18AAP inh inactive and Rin1 Abl inh inactive.
`Cc1ccc(NC(=O)c2ccc3nc(N4CCOCC4)sc3c2)c(Cl)c1` gave Fh CTSL1 inh inactive, Calb FLC inactive, PfM18AAP inh 29 and Rin1 Abl inh inactive.
Cn1c(=O)[nH]c(=O)c2c1nc(SCc1ccccc1Cl)n2CC(N)=O was read as Fh CTSL1 inh inactive, Calb FLC inactive, PfM18AAP inh inactive and Rin1 Abl inh inactive.
For CC1=CC(=O)C(C(C)C)=C/C1=N/OS(=O)(=O)c1ccccc1 the results were Fh CTSL1 inh 17, Calb FLC inconclusive, PfM18AAP inh inactive and Rin1 Abl inh inactive.
For CCOC(=O)c1ccc(-c2ccc(/C=N/NC(=O)Cc3nnc(N)s3)o2)cc1 the results were Fh CTSL1 inh inactive, Calb FLC inactive, PfM18AAP inh 28.9 and Rin1 Abl inh inactive.
Screening COc1ccc(-c2[nH][nH]c(=O)c2NC(=O)c2ccccn2)cc1 returned Rin1 Abl inh inactive.
For N#CCc1ccc(NC(=O)/C=C/c2ccc([N+](=O)[O-])o2)cc1 the results were Calb FLC 97, PfM18AAP inh inactive and Rin1 Abl inh inactive.
For CC(C)C[C@H](NC(=O)OC(C)(C)C)C(=O)N[C@@H](CO)[C@H](O)[C@@H]1C[C@@H]1C(=O)NC1CCCCC1 the results were Fh CTSL1 inh 32.9, Calb FLC inactive, PfM18AAP inh inactive and Rin1 Abl inh inactive.
Screening CCOC(=O)c1c(C)[nH]c(C(=O)OCC(=O)Nc2ccccc2)c1C returned Rin1 Abl inh inactive.
`COc1ccccc1C(C)NC(=O)c1cc(S(=O)(=O)N2CCCCC2)ccc1C` (centres undefined) gave Rin1 Abl inh inactive.
Screening COc1ccc(OC)c([C@@H]2OCCC=C[C@H]2C)c1 returned Fh CTSL1 inh inactive, Calb FLC inactive, PfM18AAP inh inactive and Rin1 Abl inh inactive.
`O=C(N/N=C/c1ccc([N+](=O)[O-])o1)c1ccc2c(c1)OCO2` gave Calb FLC inactive, PfM18AAP inh 30 and Rin1 Abl inh inactive.
Screening O=C(Oc1ccc[nH]c1=O)c1cc([N+](=O)[O-])cc([N+](=O)[O-])c1 returned Fh CTSL1 inh inactive, Calb FLC inactive, PfM18AAP inh 30 and Rin1 Abl inh inactive.
CCCCC(=O)NC(=O)NC(c1ccccc1)c1ccccc1 was read as Fh CTSL1 inh 33, Calb FLC inactive, PfM18AAP inh inactive and Rin1 Abl inh inactive.
CC(C)C(=O)N(c1ccc2oc(=O)sc2c1)S(=O)(=O)c1ccccc1 was read as Fh CTSL1 inh inactive, Calb FLC inactive, PfM18AAP inh inactive and Rin1 Abl inh inactive.
For CCN(CC)c1nc(C#N)nc(N(CC)CC)n1 the results were Calb FLC inactive, PfM18AAP inh inactive and Rin1 Abl inh inactive.
CC(C)C[C@H](N)c1nnc(S(=O)(=O)Cc2ccc(F)cc2)o1 was read as Fh CTSL1 inh 54, Calb FLC inactive, PfM18AAP inh inactive and Rin1 Abl inh inactive.
`CC1=NN(c2ccc(N)cc2)C(=O)C1` gave Fh CTSL1 inh inactive, Calb FLC inactive, PfM18AAP inh inactive and Rin1 Abl inh inactive.
`COCCn1nnnc1C(c1cc2cc(OC)c(OC)cc2[nH]c1=O)N1CCN(c2ccc(O)cc2)CC1` (centres undefined) gave Fh CTSL1 inh inactive, Calb FLC inactive, PfM18AAP inh 28 and Rin1 Abl inh inactive.
Screening Cc1nc(N/N=C/c2cccc(F)c2)cc(N2CCOCC2)n1 returned Fh CTSL1 inh inactive, Calb FLC inactive, PfM18AAP inh inactive and Rin1 Abl inh inactive.
For O=C1CSC(=S)N1/N=C/c1cc(Br)ccc1O the results were Fh CTSL1 inh inactive, Calb FLC inactive and PfM18AAP inh 35.
`S=C(c1ccc(Cl)cc1)N1CCN(Cc2ccccc2)CC1` gave Fh CTSL1 inh inactive, Calb FLC inactive, PfM18AAP inh inactive and Rin1 Abl inh inactive.
N#CCCn1cc(/C=N/NC(N)=S)c(-c2ccc(-c3ccccc3)cc2)n1 was read as Fh CTSL1 inh 29, Calb FLC inactive, PfM18AAP inh inactive and Rin1 Abl inh inactive.
For COC(=O)c1ccccc1NC(=O)CSc1n[nH]c(C)n1 the results were Fh CTSL1 inh inactive, Calb FLC inactive, PfM18AAP inh 30 and Rin1 Abl inh inactive.
`O=C(CCN1CCOCC1)NNC(=S)NC(=O)c1ccc(Br)cc1` gave Fh CTSL1 inh inactive, Calb FLC inactive, PfM18AAP inh 30 and Rin1 Abl inh inactive.
Screening C=CCn1c(C)cc(C(=O)CSc2nnc3c(Cl)cc(Cl)cn23)c1C returned Fh CTSL1 inh inactive, Calb FLC inactive, PfM18AAP inh inactive and Rin1 Abl inh inactive.
COc1ccc(Br)cc1C1Nc2cccc3cccc(c23)N1 was read as Fh CTSL1 inh inactive, Calb FLC inactive, PfM18AAP inh 33 and Rin1 Abl inh inactive.
CCCCCCCC(=O)N/N=C/c1ccc([N+](=O)[O-])o1 was read as Fh CTSL1 inh inactive, Calb FLC 101, PfM18AAP inh inactive and Rin1 Abl inh inactive.
Screening COc1ccc(/C(C)=N/NC(=O)CN(c2ccc(OC)cc2)S(=O)(=O)c2ccccc2)cc1 returned Fh CTSL1 inh inactive, Calb FLC inactive, PfM18AAP inh inactive and Rin1 Abl inh inactive.
`CC1CCCN(CCCNC(=O)c2ccc3c(c2)N(Cc2ccccc2F)C(=O)c2ccccc2S3(=O)=O)C1` (centres undefined) gave Fh CTSL1 inh inactive, Calb FLC inactive, PfM18AAP inh inactive and Rin1 Abl inh inactive.
Screening CCn1nc(C)cc1C(=O)N1CCCC(Nc2ccc(C(C)C)cc2)C1 (centres undefined) returned Calb FLC inactive, PfM18AAP inh inactive and Rin1 Abl inh inactive.
Cc1ccc(-n2ccc(=O)c(C(=O)Nc3ccc(S(=O)(=O)Nc4onc(C)c4C)cc3)n2)cc1 was read as Fh CTSL1 inh inactive, Calb FLC inactive, PfM18AAP inh inactive and Rin1 Abl inh inactive.
`CCN(CC)c1ccc(/C=N/Nc2nc(C)cc(=O)[nH]2)c(O)c1` gave Fh CTSL1 inh inactive, Calb FLC 102, PfM18AAP inh inactive and Rin1 Abl inh inactive.
O=C(COC(=O)c1cc[n+]([O-])cc1)Nc1ccc(SC(F)F)cc1 was read as Fh CTSL1 inh inactive, Calb FLC inactive, PfM18AAP inh inactive and Rin1 Abl inh inactive.
Screening Cc1cc(C)nc(NC(=O)c2c(-c3c(Cl)cccc3Cl)noc2C)n1 returned Fh CTSL1 inh inactive, Calb FLC inactive, PfM18AAP inh inactive and Rin1 Abl inh inactive.
Cc1cc(O)c(/C=N/Nc2ccc(F)cc2)c(=O)o1 was read as Fh CTSL1 inh inactive, Calb FLC 122, PfM18AAP inh inactive and Rin1 Abl inh inactive.
Screening O=C(Oc1c(Cl)cc(Cl)c2cccnc12)c1cccs1 returned Fh CTSL1 inh inactive, Calb FLC 108, PfM18AAP inh inactive and Rin1 Abl inh inactive.
